This is a sample that favours compounds with a hit; in the whole collection about 0.92% have one here.
TDP1 inh: qHTS Assay for Inhibitors of Tyrosyl-DNA Phosphodiesterase (TDP1); Tyrosyl-DNA phosphodiesterase 1 (Homo sapiens), Q9NUW8; AID 485290, 2010; 350,000 tested, 0.28% active; Potency, µM (highest dose often 130 µM), usual class: inhibitors; recombinant TDP1, AlphaScreen DNA substrate cleavage; further: nearly all actives have a fitted effect of over 40% in size
Target sequence (Q9NUW8 whole entry, looked up): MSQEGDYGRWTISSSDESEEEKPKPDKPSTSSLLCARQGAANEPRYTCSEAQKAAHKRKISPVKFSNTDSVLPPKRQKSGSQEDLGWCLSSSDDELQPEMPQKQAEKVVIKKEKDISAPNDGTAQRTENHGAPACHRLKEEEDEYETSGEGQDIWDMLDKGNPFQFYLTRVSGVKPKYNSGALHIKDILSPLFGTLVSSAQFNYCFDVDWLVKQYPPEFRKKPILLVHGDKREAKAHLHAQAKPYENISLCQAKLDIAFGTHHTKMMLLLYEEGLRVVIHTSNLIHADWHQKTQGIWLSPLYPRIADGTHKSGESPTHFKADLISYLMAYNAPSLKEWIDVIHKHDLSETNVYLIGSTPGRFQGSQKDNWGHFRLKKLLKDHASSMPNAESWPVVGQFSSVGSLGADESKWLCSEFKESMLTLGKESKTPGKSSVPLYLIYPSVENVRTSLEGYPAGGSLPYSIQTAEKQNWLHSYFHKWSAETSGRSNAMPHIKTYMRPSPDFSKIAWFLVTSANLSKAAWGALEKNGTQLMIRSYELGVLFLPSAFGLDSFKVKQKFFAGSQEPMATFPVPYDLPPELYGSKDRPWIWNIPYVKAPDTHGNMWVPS
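Enzyme-compound mixtures sat 15 min at room temperature, followed by a 5 min reaction with 15 nM final substrate and 10 min with AlphaScreen beads. Recombinant human Tdp1 was used at 1 nM final.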
APEX1 inh: qHTS Assay for Inhibitors of the Human Apurinic/apyrimidinic Endonuclease 1 (APE1); Potency, µM (doses to about 65.8 µM), most hits filed as inhibitors; recombinant APE1, TAMRA/BHQ-2 abasic DNA cleavage fluorescence; 350,000 tested, 0.35% active; further: nearly all actives have a fitted effect of over 55% in size
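0.75 nM APE1 + cpd, 15 min RT; start w/ 50 nM TAMRA/BHQ-2 THF-abasic dsDNA; kinetic fluor 525/598 nm ×3 reads @60 s; Δ(read3−read1); normalized to DMSO and NSC13755 control wells.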
RECQ1 inh-1: qHTS Assay for Inhibitors of RecQ-Like Dna Helicase 1 (RECQ1); ATP-dependent DNA helicase Q1 (Homo sapiens), P46063; RECQ1 DNA unwinding, red fluorescence kinetic read; Potency, µM (top dose mostly 57.3 µM), most hits filed as inhibitors; 240,000 tested, 0.54% active; further: nearly all actives have a fitted effect of over 30% in size
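50 nM RECQ1T1 preincubated 15 min with compound in Tris pH 8.0 buffer with MgCl2, DTT, Tween-20 and 2.5 ug/ml poly(dI-dC); started with 200 nM TAMRA/BHQ-2 forked duplex and 2 mM ATP. Unwinding read as fluorescence (525/598 nm), two reads 2 h apart.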
BLM inh: qHTS Assay for Inhibitors of Bloom's syndrome helicase (BLM); AID 2528, 2010; 350,000 tested, 0.2% active; recombinant BLM DNA unwinding, fluorescence dequenching; Potency, µM (doses to about 56.1 µM), hits mostly inhibitors; further: nearly all actives have a fitted effect of over 35% in size
FEN1 inh: qHTS Assay for the Inhibitors of Human Flap endonuclease 1 (FEN1); P39748; Recombinant FEN1 flap cleavage, fluorescence, 15 min; Potency, µM (highest dose often 114 µM), usual class: inhibitors; 390,000 tested, 0.35% active; further: nearly all actives have a fitted effect of over 65% in size
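With each library titrated from low to high concentration, compounds met 10 nM FEN1 for 15 min at room temperature before 50 nM substrate was added; readings at 0 and 15 min fed four-parameter Hill curve fits.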
RECQ1 inh conf: Confirmation qHTS Assay for Inhibitors of RecQ-Like Dna Helicase 1 (RECQ1). AID 2708, 2010. Potency, µM (top dose mostly 229 µM), usual class: inhibitors. 610 tested, 28% active. shares compounds with RECQ1 inh-1. RECQ1 helicase DNA unwinding, fluorescence; further: nearly all actives have a fitted effect of over 45% in size
ADP FP counter: Counterscreen for RECQ1 Inhibitors: ADP Fluorescence Polarization Displacement Assay; Potency, µM (series often up to 228 µM), actives largely listed as inhibitors; shares compounds with RECQ1 inh-1; ADP fluorescence polarization displacement counterscreen; 530 tested, 27% active; further: nearly all actives have a fitted effect of over 45% in size
RECQ1 inh-2: Confirmation qHTS Assay for Inhibitors of RecQ-Like Dna Helicase 1 (RECQ1) - Round 2 Cherry Picks | shares compounds with RECQ1 inh-1 | recombinant RECQ1 DNA unwinding, red fluorescence | Potency, µM (doses to about 119 µM), usual class: inhibitors | 1,100 tested, 15% active | AID 504841, 2011; further: nearly all actives have a fitted effect of over 50% in size
Numbers stand for hits; [ ] = another dose, or the depositor's remark. The call rests on the fitted dose curve; in most records, active means well fitted curve in the direction sought with a large enough effect; inconclusive means small, poorly fitted or top-dose-only effect, or another doubt; inactive means no such curve, though single readings can be large; an effect the other way counts as inactive or inconclusive.

Screening CC(=O)OCCNc1nc(-c2ccccc2)nc2ccccc12 returned TDP1 inh inactive, APEX1 inh inactive, RECQ1 inh-1 inconclusive, BLM inh inactive, FEN1 inh inactive and RECQ1 inh-2 inactive.
Screening CC(C)(C)n1ncc2c(=O)n(Cc3ccccc3C#N)cnc21 returned APEX1 inh inactive and FEN1 inh inactive.
`O=C(O)c1ccccc1NS(=O)(=O)c1ccc(NN=Cc2cccc(Cl)c2)c([N+](=O)[O-])c1` gave TDP1 inh inactive, APEX1 inh inconclusive and FEN1 inh inconclusive.
O=C(O)CCn1c2c(c3ccccc31)C[C@H](NS(=O)(=O)c1ccc(F)cc1)CC2 was read as BLM inh inactive.
`C=C1C=C(C(F)F)n2ncc(C(=O)NCCc3ccccc3Cl)c2N1` gave APEX1 inh inactive.
`COc1ccc(-c2cc(=O)c3c(O)c(OC)c(OC)c(OC)c3o2)cc1OC` gave TDP1 inh inactive, APEX1 inh inactive, RECQ1 inh-1 inactive and BLM inh inactive.
For COc1cccc(CNc2nc(Cl)nc3nc[nH]c23)c1 the results were TDP1 inh inactive and FEN1 inh inactive.
Screening COc1ccc(C(=O)NCCCN2CCOCC2)cc1S(=O)(=O)N1CCCc2ccccc21 returned TDP1 inh inactive, APEX1 inh inactive, RECQ1 inh-1 40µM, BLM inh inactive, FEN1 inh inactive and RECQ1 inh-2 inactive.
Screening CCN(CC)Cc1c(O)c(Cl)cc2c(C)c(C)c(=O)oc12 returned TDP1 inh inactive, APEX1 inh inactive, RECQ1 inh-1 inactive, BLM inh inactive and FEN1 inh inactive.
For COc1cc(/C=C(\C#N)c2nc3ccccc3s2)cc([N+](=O)[O-])c1O the results were TDP1 inh inactive, APEX1 inh inconclusive, RECQ1 inh-1 inconclusive, BLM inh inconclusive, FEN1 inh inconclusive and RECQ1 inh-2 35µM.
CS(=O)(=O)N1CCC2(CCCN(c3cccc(-c4ccccc4)c3)C2)CC1 was read as APEX1 inh inactive, RECQ1 inh-1 28µM, BLM inh inactive and RECQ1 inh-2 inconclusive.
Screening Cc1cccc(Cn2c(CNS(=O)(=O)c3ccc4c(c3)CCCC4)nc3cccnc32)c1 returned TDP1 inh inactive, BLM inh inactive and FEN1 inh inactive.
`CC1(C(=O)O)NCCc2cc(O)c(O)cc21` (configuration not stated) gave APEX1 inh 5.6µM, RECQ1 inh-1 6.3µM, RECQ1 inh conf inconclusive and ADP FP counter 3.2µM.
`Cc1sc(NC(=O)c2ccco2)c(C(c2cccnc2)N2CCN(c3ccc(F)cc3)CC2)c1C` (configuration not stated) gave TDP1 inh inactive, APEX1 inh inactive, RECQ1 inh-1 40µM, BLM inh inactive, FEN1 inh inactive and RECQ1 inh-2 inconclusive.
CCOC(=O)CSc1[nH]c2cc(OC)ccc2c1[N+](=O)[O-] was read as TDP1 inh inactive, APEX1 inh inactive, RECQ1 inh-1 inactive, BLM inh inactive and FEN1 inh inactive.
`Cc1cc(-c2csc(NC(=O)c3ccc(=O)n(C)n3)n2)c(C)n1CC1CCCO1` (configuration not stated) gave TDP1 inh 50µM, APEX1 inh inactive, RECQ1 inh-1 inconclusive, BLM inh inconclusive, FEN1 inh inactive and RECQ1 inh-2 inactive.
Cc1cc2ccccc2cn1 was read as FEN1 inh inactive.
Screening CC12CCC=CC1C(c1ccc3ccccc3c1C=Cc1ccccc1)N(Cc1ccccc1)C2=O (configuration not stated) returned TDP1 inh inactive, APEX1 inh inactive, RECQ1 inh-1 inactive, BLM inh inactive and FEN1 inh inactive.
C=CC[C@@H]1C=C[C@@H](O/N=C\c2ccc(C(=O)N3[C@H](c4ccc(C)cc4)[C@@H](C)CC[C@H]3C(=O)OC)cc2)[C@@H](CO)O1 was read as TDP1 inh inactive[21 µM], APEX1 inh inactive[12.4 µM], RECQ1 inh-1 inactive[11.5 µM] and BLM inh inactive[12.4 µM].
For CC(C)(C)Nc1oc(-c2ccccc2)nc1-c1cccc2ccccc12 the results were TDP1 inh inactive, APEX1 inh inactive, RECQ1 inh-1 inactive and BLM inh inactive.
CC(=O)OC[C@@H]1O[C@@H](O/N=C2/C[C@@H](O)[C@@H](O)[C@@H]3[C@@H]4C(=O)N(C(C)(C)C)C(=O)[C@H]4CC[C@@H]23)[C@H](OC(C)=O)[C@H](OC(C)=O)[C@@H]1OC(C)=O was read as TDP1 inh inactive[21 µM], APEX1 inh inconclusive, RECQ1 inh-1 inactive[11.5 µM] and BLM inh inactive[12.4 µM].
For CN(C)c1ccc(CNC(=O)CN2CCSc3ccc(S(=O)(=O)N(C)C)cc32)cc1 the results were TDP1 inh inactive, BLM inh inactive and FEN1 inh inactive.
O=C(OCc1nnc(-c2ccccc2)o1)c1ccc(S(=O)(=O)NCc2ccco2)cc1 was read as TDP1 inh inactive, APEX1 inh inconclusive, RECQ1 inh-1 40µM, BLM inh inactive, FEN1 inh inactive and RECQ1 inh-2 inconclusive.
c1ccc(Cn2nnc3c(N4CCCCCC4)ncnc32)cc1 was read as TDP1 inh inactive, APEX1 inh inactive, RECQ1 inh-1 inconclusive, BLM inh inactive, FEN1 inh inactive and RECQ1 inh-2 inactive.
`CC(=O)N1N=C(c2ccc(C)cc2)OC1c1ccc(Br)cc1` (configuration not stated) gave TDP1 inh inactive, APEX1 inh inactive, RECQ1 inh-1 inactive, BLM inh inactive and FEN1 inh inactive.

Compound activity as filed in PubChem.
